Laboratory results reported in PubChem BioAssay (Tox21).
A number with no mark means an inactive call. Results filed as inconclusive are left out. Calls of active or inactive are those of the source. Calls come from the whole dose curve; as a rule, active = well fitted curve in the direction sought with a large enough effect in the repeat runs; inconclusive = weak or mixed curves; inactive = no such curve, though single readings can be large; an effect the other way counts as inactive or inconclusive.

tested on: not listed separately; assay: Caspase-3/7 induction in CHO-K1 cells by small molecules, qHTS assay (AID 1346980); settings: CHO-K1 caspase-3/7 induction, Caspase-Glo luminescence, 17 h; series mostly up to 92.4 µM; caspase-3/7 activation: at the top concentration; note: nearly all actives have a fitted effect of over 15% in size
In short: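 Wild-type cells were seeded at 1,500 per well and settled 5 hr at 37 C, 5% CO2, then exposed to DMSO-dissolved compounds for 17 hr. Caspase-Glo 3/7 reagent was added, and luminescence was read after 30min at room temperature.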
% is set by controls: 0 for no effect and ±100 for the full control effect.

SMILES	caspase-3/7 activation	outcome
CCO[Si](CCC1CCC2OC2C1)(OCC)OCC (stereo not given)	0.365%	
CC(=O)c1ccccc1O	-0.585%	
O=Cc1cccc([N+](=O)[O-])c1	2.04%	
COc1ccc2c(c1)c(CC(=O)OCC(=O)O)c(C)n2C(=O)c1ccc(Cl)cc1	0.493% [at 42.5 µM]	
CCCCCCCCS(=O)(=O)Cl	-2.45%	
Cc1c(O)cccc1O	0.311%	
Nc1c2c(nc3ccccc13)CCCC2O (stereo not given)	-0.0367% [at 42.5 µM]	
COC(=O)c1c(Cl)c(Cl)c(C(=O)OC)c(Cl)c1Cl		inactive
CC/C=C\CC/C=C/C(OCC)OCC	1.6%	
CCCN(CCC)CCc1cccc2c1CC(=O)N2	-0.86% [at 42.5 µM]	
C[C@H](NC(CCc1ccccc1)C(=O)O)C(=O)N1CCC[C@H]1C(=O)O (stereo not given in full)	0.823% [at 42.5 µM]	
CC(=O)CC(C)(C)C1CCCCC1	2.23%	
NC(=O)c1ccc([N+](=O)[O-])cc1	-0.696%	
C=CCCCCCCCCC=O	-2.1%	
COC(=O)c1cc(C(=O)OC)cc(S(=O)(=O)O)c1	-1.56%	
CCc1ccc(O)c(OC)c1	0.0426%	
CO[C@]12C[C@@H](COC(=O)c3cncc(Br)c3)CN(C)[C@@H]1Cc1cn(C)c3cccc2c13	-2.15% [at 42.5 µM]	
CS(=O)(=O)O	0.0153%	

SMILES	caspase-3/7 activation	outcome
COC(=O)NN	-0.782%	
Nc1c[n+](N2CCOCC2)no1	-0.478% [at 42.5 µM]	
CC(=O)OCC(=O)[C@@]1(O)CC[C@H]2[C@@H]3CCC4=CC(=O)CC[C@]4(C)[C@H]3C(=O)C[C@@]21C	1.35% [at 42.5 µM]	
CCCCCCCCCCCCCC=O	1.18% [at 8.39 µM]	
OC1CCCCC1c1ccccc1 (stereo not given)	-0.0459%	
O=C(O)CCCl	0.451%	
C/C=C(\C)C#N	0.9%	
CC(C)(O)C(=O)c1ccccc1	-0.99%	
C=COCC1CCC(CO)CC1 (stereo not given)	-0.21%	
C=C1CC[C@H]2C[C@@H]1C2(C)C	-0.387%	
OCCOc1ccc(OCCO)cc1	-0.174%	
COC(=O)CCSCCC(=O)OC	-0.533%	
O=[N+]([O-])c1ccc(F)cc1F	0.614%	
CC(=O)Nc1ccc(S(N)(=O)=O)cc1	-1.42%	
N=C(N)c1ccc(OCCCOc2ccc(C(=N)N)cc2)cc1	3.55% [at 42.5 µM]	
O=C(O)c1ccccc1OP(=O)(O)O	-0.491% [at 42.5 µM]	
CN1N=C(C(N)=O)CCC1=O	3.12% [at 42.5 µM]	

tested on: not listed separately; assay: Caspase-3/7 induction in HepG2 cells by small molecules, qHTS cell viability counter screen (AID 1346981); settings: CellTiter-Fluor fluorescence, 17 h; series mostly up to 92.4 µM; activity change, negative = cytotoxicity: at the top concentration; note: nearly all actives have a fitted effect of over 30% in size
In short: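 After a 5-hr attachment period at 37 C and 5% CO2, wild-type HepG2 cells received compounds in DMSO. Sixteen hours later CellTiter-Fluor was dispensed and the fluorescent signal quantified after a further hour.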

SMILES	activity change, negative = cytotoxicity
CCO[Si](CCC1CCC2OC2C1)(OCC)OCC (stereo not given)	1.42%
CC(=O)c1ccccc1O	-0.542%
O=Cc1cccc([N+](=O)[O-])c1	1.77%
COc1ccc2c(c1)c(CC(=O)OCC(=O)O)c(C)n2C(=O)c1ccc(Cl)cc1	-1.32% [at 42.5 µM]
CCCCCCCCS(=O)(=O)Cl	-1.07%
Cc1c(O)cccc1O	0.105%
Nc1c2c(nc3ccccc13)CCCC2O (stereo not given)	-1.78% [at 42.5 µM]
COC(=O)c1c(Cl)c(Cl)c(C(=O)OC)c(Cl)c1Cl	5.56%
CC/C=C\CC/C=C/C(OCC)OCC	0.887%
CCCN(CCC)CCc1cccc2c1CC(=O)N2	0.504% [at 42.5 µM]
C[C@H](NC(CCc1ccccc1)C(=O)O)C(=O)N1CCC[C@H]1C(=O)O (stereo not given in full)	6.12% [at 42.5 µM]
CC(=O)CC(C)(C)C1CCCCC1	-0.486%
NC(=O)c1ccc([N+](=O)[O-])cc1	0.0382%
C=CCCCCCCCCC=O	2.34%
COC(=O)c1cc(C(=O)OC)cc(S(=O)(=O)O)c1	6.93%
CCc1ccc(O)c(OC)c1	5.77%
CO[C@]12C[C@@H](COC(=O)c3cncc(Br)c3)CN(C)[C@@H]1Cc1cn(C)c3cccc2c13	0.162% [at 42.5 µM]
CS(=O)(=O)O	7.75%

SMILES	activity change, negative = cytotoxicity
COC(=O)NN	6.54%
Nc1c[n+](N2CCOCC2)no1	-0.636% [at 42.5 µM]
CC(=O)OCC(=O)[C@@]1(O)CC[C@H]2[C@@H]3CCC4=CC(=O)CC[C@]4(C)[C@H]3C(=O)C[C@@]21C	3.61% [at 42.5 µM]
CCCCCCCCCCCCCC=O	-0.047% [at 8.39 µM]
OC1CCCCC1c1ccccc1 (stereo not given)	2.87%
O=C(O)CCCl	-0.134%
C/C=C(\C)C#N	0.398%
CC(C)(O)C(=O)c1ccccc1	8.43%
C=COCC1CCC(CO)CC1 (stereo not given)	2.65%
C=C1CC[C@H]2C[C@@H]1C2(C)C	-0.556%
OCCOc1ccc(OCCO)cc1	8.71%
COC(=O)CCSCCC(=O)OC	-0.22%
O=[N+]([O-])c1ccc(F)cc1F	-0.0702%
CC(=O)Nc1ccc(S(N)(=O)=O)cc1	1.99%
N=C(N)c1ccc(OCCCOc2ccc(C(=N)N)cc2)cc1	-1.1% [at 42.5 µM]
O=C(O)c1ccccc1OP(=O)(O)O	4.85% [at 42.5 µM]
CN1N=C(C(N)=O)CCC1=O	9.79% [at 42.5 µM]

molecular target: Nuclear receptor subfamily 1 group I member 2 (Homo sapiens) (UniProt O75469); assay: Human pregnane X receptor (PXR) small molecule agonists, qHTS assay (AID 1346982); settings: PXR-Luc HepG2, CYP3A4 luciferase reporter, 24 h; series mostly up to 92.4 µM; activation: at the top concentration; note: nearly all actives have a fitted effect of over 35% in size; note: potency is the fitted concentration of half-maximal effect
Sequence (O75469 whole entry, looked up): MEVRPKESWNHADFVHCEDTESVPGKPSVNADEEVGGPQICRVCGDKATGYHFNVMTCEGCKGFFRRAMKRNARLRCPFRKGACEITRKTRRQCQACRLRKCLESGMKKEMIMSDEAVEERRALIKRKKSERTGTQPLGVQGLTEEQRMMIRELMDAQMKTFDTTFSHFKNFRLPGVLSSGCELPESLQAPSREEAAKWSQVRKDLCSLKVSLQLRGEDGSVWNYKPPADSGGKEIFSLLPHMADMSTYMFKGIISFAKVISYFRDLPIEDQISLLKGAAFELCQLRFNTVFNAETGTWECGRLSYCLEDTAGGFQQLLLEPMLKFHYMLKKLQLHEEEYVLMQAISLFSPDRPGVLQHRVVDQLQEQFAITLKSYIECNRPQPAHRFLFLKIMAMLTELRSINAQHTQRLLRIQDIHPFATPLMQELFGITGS
In short: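 Tox21 qHTS; PXR-Luc HepG2; compounds pinned from DMSO; 24 hr, 37 C; ONE-Glo luciferase detection, 30 min room temperature.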

SMILES	activation	Potency
CCO[Si](CCC1CCC2OC2C1)(OCC)OCC (stereo not given)	7.91%	
CC(=O)c1ccccc1O	-22.1%	
O=Cc1cccc([N+](=O)[O-])c1	-0.183%	
COc1ccc2c(c1)c(CC(=O)OCC(=O)O)c(C)n2C(=O)c1ccc(Cl)cc1	-5.08% [at 42.5 µM]	
CCCCCCCCS(=O)(=O)Cl	16.6%	
Cc1c(O)cccc1O	-2.1%	
Nc1c2c(nc3ccccc13)CCCC2O (stereo not given)	-23% [at 42.5 µM]	
COC(=O)c1c(Cl)c(Cl)c(C(=O)OC)c(Cl)c1Cl		21.7 µM (active)
CC/C=C\CC/C=C/C(OCC)OCC		24.3 µM (active)
CCCN(CCC)CCc1cccc2c1CC(=O)N2	2.36% [at 42.5 µM]	
C[C@H](NC(CCc1ccccc1)C(=O)O)C(=O)N1CCC[C@H]1C(=O)O (stereo not given in full)	-7.62% [at 42.5 µM]	
CC(=O)CC(C)(C)C1CCCCC1	0.733%	
NC(=O)c1ccc([N+](=O)[O-])cc1	2%	
C=CCCCCCCCCC=O	11.8%	
COC(=O)c1cc(C(=O)OC)cc(S(=O)(=O)O)c1	19.8%	
CCc1ccc(O)c(OC)c1	1.02%	
CO[C@]12C[C@@H](COC(=O)c3cncc(Br)c3)CN(C)[C@@H]1Cc1cn(C)c3cccc2c13	3.27% [at 42.5 µM]	
CS(=O)(=O)O	1.8%	

SMILES	activation	Potency
COC(=O)NN	6.36%	
Nc1c[n+](N2CCOCC2)no1	-6.4% [at 42.5 µM]	
CC(=O)OCC(=O)[C@@]1(O)CC[C@H]2[C@@H]3CCC4=CC(=O)CC[C@]4(C)[C@H]3C(=O)C[C@@]21C	2.57% [at 42.5 µM]	
CCCCCCCCCCCCCC=O	-0.115% [at 8.39 µM]	
OC1CCCCC1c1ccccc1 (stereo not given)	10.9%	
O=C(O)CCCl		61.9 µM (active)
C/C=C(\C)C#N	8.02%	
CC(C)(O)C(=O)c1ccccc1	6.75%	
C=COCC1CCC(CO)CC1 (stereo not given)	-3.76%	
C=C1CC[C@H]2C[C@@H]1C2(C)C	19.5%	
OCCOc1ccc(OCCO)cc1	10.4%	
COC(=O)CCSCCC(=O)OC	6.91%	
O=[N+]([O-])c1ccc(F)cc1F	-0.836%	
CC(=O)Nc1ccc(S(N)(=O)=O)cc1	1.26%	
N=C(N)c1ccc(OCCCOc2ccc(C(=N)N)cc2)cc1	10.3% [at 42.5 µM]	
O=C(O)c1ccccc1OP(=O)(O)O	-0.861% [at 42.5 µM]	
CN1N=C(C(N)=O)CCC1=O	-7.7% [at 42.5 µM]	
